Data as given in the supplement of paper PMC11732987, “Enantioselective OTUD7B fragment discovery through chemoproteomics screening and high-throughput optimisation” (Communications Chemistry, 2025).

What was measured:
Assay in all cases: log2 ratio of Biotin-Ahx-Ub-VS probe labelling (fragment/DMSO); higher = less target engagement (more negative = stronger competition), active = hit call of the paper (q ≤ 0.05, log2 ratio ≤ -1)
Details in all cases: compound concentration: 200 uM; treatment time: 3 h
[1] = target: USP34 (UniProt Q70CQ2)
Method in brief: (§1)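 HEK293T lysate in Tris/CHAPS/IGEPAL buffer with protease inhibitors (495 µg per sample) was given fragment at 200 µM or vehicle for 3 h, in triplicate. It then received Biotin-Ahx-Ub-VS at 0.5 µM final for 1 h. Labelled DUBs were NeutrAvidin-enriched, digested with LysC and trypsin, and run by diaPASEF LC-MS/MS. Values are average log2 fragment/vehicle ratios by unpaired t-test on global-median-normalised Spectronaut quantities of proteins with ≥2 unique peptides.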

[2] = target: T1, USP36 (UniProt Q9P275)
T1 sequence (whole entry): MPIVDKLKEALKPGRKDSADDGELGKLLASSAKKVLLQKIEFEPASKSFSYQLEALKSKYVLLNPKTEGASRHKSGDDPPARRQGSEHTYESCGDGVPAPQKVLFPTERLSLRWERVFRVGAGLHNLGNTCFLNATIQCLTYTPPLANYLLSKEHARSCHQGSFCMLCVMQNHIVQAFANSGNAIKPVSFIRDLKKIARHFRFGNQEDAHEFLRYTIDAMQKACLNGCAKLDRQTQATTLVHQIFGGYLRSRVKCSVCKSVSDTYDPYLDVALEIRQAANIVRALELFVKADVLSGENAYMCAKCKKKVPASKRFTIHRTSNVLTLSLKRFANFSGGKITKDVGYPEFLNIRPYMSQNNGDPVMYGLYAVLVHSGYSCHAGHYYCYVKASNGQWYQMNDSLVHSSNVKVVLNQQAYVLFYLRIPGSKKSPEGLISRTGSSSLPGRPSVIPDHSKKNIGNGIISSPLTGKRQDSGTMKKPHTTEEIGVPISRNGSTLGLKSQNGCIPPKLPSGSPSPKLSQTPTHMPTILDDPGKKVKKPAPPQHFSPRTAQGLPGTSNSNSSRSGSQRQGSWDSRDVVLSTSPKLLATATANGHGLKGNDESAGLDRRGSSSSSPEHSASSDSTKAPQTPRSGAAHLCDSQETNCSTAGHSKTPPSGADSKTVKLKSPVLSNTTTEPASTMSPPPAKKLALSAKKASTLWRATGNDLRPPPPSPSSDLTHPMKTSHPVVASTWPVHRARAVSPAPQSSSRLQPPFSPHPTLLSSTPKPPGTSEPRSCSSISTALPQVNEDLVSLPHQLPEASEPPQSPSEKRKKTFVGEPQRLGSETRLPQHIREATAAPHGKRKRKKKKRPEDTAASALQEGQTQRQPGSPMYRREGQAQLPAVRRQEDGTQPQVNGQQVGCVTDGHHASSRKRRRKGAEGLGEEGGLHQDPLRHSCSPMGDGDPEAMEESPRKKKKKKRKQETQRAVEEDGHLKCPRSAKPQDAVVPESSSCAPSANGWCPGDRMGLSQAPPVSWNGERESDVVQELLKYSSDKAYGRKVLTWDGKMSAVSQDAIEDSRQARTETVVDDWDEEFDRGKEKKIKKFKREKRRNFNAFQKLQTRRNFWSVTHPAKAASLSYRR
Method in brief: as §1

[3] = target: T2, USP38 (UniProt Q8NB14)
T2 sequence (whole entry): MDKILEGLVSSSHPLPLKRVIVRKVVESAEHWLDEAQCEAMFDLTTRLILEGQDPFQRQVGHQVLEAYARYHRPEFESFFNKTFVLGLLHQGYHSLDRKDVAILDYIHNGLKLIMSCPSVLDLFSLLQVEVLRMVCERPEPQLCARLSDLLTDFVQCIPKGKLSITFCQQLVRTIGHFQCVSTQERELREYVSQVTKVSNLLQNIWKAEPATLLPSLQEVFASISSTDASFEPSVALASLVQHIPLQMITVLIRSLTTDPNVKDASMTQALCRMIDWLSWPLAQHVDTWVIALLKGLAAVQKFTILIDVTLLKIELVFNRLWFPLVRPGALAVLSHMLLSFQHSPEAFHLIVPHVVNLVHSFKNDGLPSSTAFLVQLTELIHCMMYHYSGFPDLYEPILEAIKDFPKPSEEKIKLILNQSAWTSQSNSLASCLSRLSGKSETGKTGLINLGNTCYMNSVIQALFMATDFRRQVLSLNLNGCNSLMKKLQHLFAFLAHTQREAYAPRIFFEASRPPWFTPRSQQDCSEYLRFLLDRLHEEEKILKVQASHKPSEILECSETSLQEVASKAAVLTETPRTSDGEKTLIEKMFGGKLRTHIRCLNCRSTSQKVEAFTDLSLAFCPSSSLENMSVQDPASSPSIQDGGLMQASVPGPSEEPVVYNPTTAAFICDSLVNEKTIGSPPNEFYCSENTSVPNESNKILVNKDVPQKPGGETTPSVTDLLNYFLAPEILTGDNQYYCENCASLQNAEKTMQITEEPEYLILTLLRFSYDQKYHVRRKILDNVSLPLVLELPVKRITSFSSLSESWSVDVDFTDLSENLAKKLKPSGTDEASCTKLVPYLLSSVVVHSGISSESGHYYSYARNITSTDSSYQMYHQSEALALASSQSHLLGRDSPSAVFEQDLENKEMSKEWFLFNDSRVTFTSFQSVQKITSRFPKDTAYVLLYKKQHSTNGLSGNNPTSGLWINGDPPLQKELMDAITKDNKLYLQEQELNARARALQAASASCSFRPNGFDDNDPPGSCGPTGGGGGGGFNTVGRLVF
Method in brief: as §1

[4] = target: T3, USP39 (UniProt Q53GS9)
T3 sequence (whole entry): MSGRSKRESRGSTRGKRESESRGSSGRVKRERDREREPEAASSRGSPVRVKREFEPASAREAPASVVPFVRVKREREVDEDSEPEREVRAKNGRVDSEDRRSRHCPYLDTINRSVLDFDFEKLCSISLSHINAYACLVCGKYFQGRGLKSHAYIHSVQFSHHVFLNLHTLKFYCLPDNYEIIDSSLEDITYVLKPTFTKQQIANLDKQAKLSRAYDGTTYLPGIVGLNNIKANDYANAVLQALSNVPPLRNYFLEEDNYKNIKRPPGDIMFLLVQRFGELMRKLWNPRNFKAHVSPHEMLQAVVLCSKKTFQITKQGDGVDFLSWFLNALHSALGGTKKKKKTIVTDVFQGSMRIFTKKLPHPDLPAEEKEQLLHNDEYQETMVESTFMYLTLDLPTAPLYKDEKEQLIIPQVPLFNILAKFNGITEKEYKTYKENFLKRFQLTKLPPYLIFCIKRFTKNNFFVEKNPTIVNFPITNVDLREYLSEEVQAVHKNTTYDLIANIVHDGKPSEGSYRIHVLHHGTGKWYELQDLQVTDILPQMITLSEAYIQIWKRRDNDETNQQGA
Method in brief: as §1

[5] = target: T4, USP4 (UniProt Q13107)
T4 sequence (whole entry): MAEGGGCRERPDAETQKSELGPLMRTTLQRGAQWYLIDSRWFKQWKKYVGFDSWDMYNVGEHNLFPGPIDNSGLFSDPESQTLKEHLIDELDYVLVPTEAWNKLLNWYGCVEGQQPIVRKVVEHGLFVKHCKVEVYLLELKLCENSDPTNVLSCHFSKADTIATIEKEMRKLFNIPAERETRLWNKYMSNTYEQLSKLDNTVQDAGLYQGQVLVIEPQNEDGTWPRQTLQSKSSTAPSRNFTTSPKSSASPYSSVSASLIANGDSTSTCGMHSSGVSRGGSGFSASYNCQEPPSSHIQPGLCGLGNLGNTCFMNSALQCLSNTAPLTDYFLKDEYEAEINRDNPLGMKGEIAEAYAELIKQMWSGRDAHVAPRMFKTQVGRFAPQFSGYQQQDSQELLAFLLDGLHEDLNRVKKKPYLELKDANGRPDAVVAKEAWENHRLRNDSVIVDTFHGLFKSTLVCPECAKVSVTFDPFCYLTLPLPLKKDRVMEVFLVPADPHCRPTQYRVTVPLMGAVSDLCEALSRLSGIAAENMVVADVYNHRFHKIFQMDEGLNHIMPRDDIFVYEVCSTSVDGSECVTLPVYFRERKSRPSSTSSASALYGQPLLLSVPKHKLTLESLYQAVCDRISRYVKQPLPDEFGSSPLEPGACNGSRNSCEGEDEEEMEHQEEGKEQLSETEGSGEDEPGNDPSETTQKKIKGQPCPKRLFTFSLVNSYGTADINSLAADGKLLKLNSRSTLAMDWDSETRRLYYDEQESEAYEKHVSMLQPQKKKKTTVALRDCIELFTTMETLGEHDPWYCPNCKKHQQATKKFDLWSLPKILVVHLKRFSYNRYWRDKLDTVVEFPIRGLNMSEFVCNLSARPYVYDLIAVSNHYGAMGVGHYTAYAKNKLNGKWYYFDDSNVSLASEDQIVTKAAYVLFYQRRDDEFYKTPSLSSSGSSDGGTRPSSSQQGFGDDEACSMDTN
Method in brief: as §1

Measured: log2 ratio of Biotin-Ahx-Ub-VS probe labelling

USP34, sequence (Q70CQ2 whole entry, the tested form may be a part): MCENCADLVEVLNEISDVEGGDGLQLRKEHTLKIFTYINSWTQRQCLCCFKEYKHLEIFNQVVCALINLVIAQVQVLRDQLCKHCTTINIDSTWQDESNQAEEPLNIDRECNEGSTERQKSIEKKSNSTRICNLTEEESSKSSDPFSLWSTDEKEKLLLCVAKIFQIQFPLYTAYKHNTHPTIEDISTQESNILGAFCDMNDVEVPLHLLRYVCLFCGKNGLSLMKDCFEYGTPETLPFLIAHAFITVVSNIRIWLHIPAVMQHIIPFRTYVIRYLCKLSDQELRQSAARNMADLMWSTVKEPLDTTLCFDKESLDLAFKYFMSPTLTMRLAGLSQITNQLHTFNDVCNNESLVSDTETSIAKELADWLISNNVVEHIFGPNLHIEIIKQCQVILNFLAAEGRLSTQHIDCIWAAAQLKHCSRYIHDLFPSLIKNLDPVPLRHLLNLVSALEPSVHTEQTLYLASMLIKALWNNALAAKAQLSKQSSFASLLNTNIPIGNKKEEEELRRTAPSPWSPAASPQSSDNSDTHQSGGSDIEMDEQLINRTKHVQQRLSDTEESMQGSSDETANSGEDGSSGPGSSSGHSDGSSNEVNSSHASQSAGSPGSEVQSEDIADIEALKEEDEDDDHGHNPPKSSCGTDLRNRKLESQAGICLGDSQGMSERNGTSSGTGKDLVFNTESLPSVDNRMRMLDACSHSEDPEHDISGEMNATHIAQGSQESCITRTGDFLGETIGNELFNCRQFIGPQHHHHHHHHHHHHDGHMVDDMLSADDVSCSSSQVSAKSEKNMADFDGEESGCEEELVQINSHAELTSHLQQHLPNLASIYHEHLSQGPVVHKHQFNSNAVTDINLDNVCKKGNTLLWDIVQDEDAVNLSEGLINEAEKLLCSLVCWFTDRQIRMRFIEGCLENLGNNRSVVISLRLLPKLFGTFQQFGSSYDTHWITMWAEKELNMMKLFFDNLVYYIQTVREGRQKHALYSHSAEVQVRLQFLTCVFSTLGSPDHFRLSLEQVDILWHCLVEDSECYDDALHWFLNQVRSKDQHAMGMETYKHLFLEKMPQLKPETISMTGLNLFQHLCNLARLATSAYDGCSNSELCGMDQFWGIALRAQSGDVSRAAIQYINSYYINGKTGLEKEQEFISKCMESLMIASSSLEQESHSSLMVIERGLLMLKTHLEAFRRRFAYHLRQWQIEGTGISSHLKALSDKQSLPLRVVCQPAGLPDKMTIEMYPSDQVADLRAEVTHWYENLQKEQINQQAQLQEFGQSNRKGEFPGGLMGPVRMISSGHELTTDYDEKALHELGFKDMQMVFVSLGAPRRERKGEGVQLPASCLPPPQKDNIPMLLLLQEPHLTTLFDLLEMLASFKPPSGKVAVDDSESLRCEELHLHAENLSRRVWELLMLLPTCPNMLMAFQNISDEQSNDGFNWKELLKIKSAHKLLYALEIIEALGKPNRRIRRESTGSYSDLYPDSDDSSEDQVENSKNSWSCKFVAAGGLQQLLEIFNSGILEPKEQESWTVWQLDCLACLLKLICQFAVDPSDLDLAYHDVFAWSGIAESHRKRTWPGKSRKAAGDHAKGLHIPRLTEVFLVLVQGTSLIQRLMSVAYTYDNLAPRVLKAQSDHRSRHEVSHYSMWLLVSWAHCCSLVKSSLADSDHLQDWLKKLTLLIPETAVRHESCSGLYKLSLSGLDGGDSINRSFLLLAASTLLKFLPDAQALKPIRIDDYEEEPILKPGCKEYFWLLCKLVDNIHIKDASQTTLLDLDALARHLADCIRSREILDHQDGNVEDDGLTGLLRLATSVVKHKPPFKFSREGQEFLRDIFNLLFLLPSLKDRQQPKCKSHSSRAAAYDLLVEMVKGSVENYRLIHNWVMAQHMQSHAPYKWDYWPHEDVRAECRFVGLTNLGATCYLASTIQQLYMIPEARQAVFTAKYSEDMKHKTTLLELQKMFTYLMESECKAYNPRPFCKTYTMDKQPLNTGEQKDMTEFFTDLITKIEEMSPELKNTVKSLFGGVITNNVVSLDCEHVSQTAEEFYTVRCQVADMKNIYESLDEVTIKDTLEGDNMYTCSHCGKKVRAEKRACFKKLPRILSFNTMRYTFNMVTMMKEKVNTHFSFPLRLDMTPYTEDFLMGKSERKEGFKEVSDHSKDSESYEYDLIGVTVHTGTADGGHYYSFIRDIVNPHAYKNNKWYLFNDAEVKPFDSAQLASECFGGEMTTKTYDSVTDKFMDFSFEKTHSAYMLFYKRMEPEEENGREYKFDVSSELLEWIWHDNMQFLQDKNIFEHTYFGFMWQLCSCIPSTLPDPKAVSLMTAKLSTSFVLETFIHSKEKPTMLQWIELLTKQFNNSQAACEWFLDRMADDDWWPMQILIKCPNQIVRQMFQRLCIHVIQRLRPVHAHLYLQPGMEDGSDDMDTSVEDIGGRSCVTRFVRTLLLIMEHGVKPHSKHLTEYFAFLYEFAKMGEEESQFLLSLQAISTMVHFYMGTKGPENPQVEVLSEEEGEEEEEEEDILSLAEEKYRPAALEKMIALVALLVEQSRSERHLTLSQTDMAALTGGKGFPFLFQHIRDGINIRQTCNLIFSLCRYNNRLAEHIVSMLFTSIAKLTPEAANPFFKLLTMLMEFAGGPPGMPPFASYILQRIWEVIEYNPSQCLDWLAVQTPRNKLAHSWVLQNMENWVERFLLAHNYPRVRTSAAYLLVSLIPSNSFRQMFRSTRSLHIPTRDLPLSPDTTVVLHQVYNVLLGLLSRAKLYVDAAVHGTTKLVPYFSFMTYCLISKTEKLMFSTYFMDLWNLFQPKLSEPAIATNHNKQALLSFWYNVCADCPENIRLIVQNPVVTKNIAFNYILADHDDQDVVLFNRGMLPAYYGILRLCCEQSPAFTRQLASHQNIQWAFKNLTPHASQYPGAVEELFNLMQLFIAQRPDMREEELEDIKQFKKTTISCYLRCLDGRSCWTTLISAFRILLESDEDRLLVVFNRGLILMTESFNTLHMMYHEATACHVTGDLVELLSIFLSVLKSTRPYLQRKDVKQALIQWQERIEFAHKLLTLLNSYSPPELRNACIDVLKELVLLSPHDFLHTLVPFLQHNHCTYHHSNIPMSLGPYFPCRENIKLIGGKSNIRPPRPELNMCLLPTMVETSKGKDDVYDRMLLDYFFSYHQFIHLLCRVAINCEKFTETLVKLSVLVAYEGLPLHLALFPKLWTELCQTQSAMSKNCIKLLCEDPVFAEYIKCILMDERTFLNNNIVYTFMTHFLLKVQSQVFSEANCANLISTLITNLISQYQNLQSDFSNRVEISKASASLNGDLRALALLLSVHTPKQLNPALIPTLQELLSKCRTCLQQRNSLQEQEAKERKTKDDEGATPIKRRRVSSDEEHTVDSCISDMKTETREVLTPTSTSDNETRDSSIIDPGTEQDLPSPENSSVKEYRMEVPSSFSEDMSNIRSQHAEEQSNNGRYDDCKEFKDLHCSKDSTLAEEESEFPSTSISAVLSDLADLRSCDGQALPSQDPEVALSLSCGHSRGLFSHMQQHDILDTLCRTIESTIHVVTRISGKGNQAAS

COc1ccc(C2CCCN2C(=O)CCl)c(OC)c1 (stereo not given)
inactive: [1] -0.0529 | [2] -0.129 | [3] -0.231 | [4] 0.128 | [5] -0.347
